Compound activity deposited in PubChem BioAssay by National Center for Advancing Translational Sciences (NCATS).
Only some compounds are listed: those with a hit (about 2.3% of all), similar ones and a draw of the others.
POLI inh: blocks human DNA polymerase iota activity; 1% of 390,000 active; Potency, µM (series often up to 115 µM), for the others: at the highest dose activity, negative = inhibition, actives largely listed as inhibitors; AID 588590; Pol iota fluorescent replication assay, 10 min; Q9UNA4
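Fluorescent replication assay read twice, at 0 min and 10 min after adding 50 nM (final) substrate. Enzyme (10 nM) and compounds were first incubated 15 min at room temperature; enzyme-free buffer wells were negative controls.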
Pol beta inh: inhibitors of human DNA polymerase beta. P06746. Pol beta primer extension/strand displacement, fluorescence kinetic. Potency, µM (series often up to 114 µM), for inactives: top-dose activity change, negative = inhibition, actives largely listed as inhibitors. 1.3% of 340,000 active. AID 485314; note: % is set by controls: 0 for no effect and ±100 for the full control effect
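Preincubation: enzyme (10 nM) with compound, 15 min, RT. Reaction: substrate added to 50 nM final. Reads: 0 and 10 min. Analysis: normalized, Hill fit.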
POLH inh: DNA polymerase eta (human) inhibition | Q9Y253 | recombinant Pol eta, fluorescent DNA replication assay | Potency, µM (doses to about 114 µM), for the others: at the highest dose activity change, negative = inhibition, hits mostly inhibitors | 1.2% of 390,000 active | AID 588591; note: % is set by controls: 0 for no effect and ±100 for the full control effect
Target sequence (Q9Y253 whole entry, looked up): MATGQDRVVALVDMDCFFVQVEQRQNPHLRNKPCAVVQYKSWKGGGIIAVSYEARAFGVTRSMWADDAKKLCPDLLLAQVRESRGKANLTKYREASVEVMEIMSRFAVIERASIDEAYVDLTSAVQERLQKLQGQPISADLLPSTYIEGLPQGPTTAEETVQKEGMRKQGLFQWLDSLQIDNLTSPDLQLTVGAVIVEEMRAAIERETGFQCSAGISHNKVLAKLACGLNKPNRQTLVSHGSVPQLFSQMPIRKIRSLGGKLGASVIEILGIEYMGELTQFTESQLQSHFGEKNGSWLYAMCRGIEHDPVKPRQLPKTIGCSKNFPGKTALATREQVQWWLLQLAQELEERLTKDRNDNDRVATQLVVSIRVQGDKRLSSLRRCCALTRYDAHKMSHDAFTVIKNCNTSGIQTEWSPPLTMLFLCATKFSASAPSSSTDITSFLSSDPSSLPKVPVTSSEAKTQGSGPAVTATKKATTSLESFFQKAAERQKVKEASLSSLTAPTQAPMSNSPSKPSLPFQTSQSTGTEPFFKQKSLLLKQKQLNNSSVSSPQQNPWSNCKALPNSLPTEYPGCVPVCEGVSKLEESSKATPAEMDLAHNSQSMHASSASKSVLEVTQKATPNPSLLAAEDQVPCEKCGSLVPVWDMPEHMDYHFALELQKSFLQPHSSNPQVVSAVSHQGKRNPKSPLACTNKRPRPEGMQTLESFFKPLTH
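Pol eta (10 nM) was preincubated with compounds for 15 min at room temperature, after which fluorescent replication substrate (50 nM final) was added to start the reaction. Fluorescence was read kinetically at 0 and 10 min.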
POLK inh: inhibitors of human DNA polymerase kappa; Q9UBT6; Potency, µM (doses to about 107 µM), for inactives: top-dose activity, negative = inhibition, hits mostly inhibitors; AID 588579; purified Pol kappa, fluorescent DNA synthesis assay, 10 min; 0.53% of 400,000 active; note: % is set by controls: 0 for no effect and ±100 for the full control effect
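Activity was followed as the change in fluorescence between reads at 0 and 10 min after starting the reaction with 50 nM substrate. Beforehand, 10 nM polymerase had been preincubated with compound for 15 min at room temperature.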
WRN helicase inh: blocks human WRN helicase. Q14191. WRN helicase unwinding, fluorescent forked duplex, kinetic. Potency, µM (highest dose often 114 µM), for the others: at the top dose activity change, negative = inhibition, hits mostly inhibitors. 0.46% of 360,000 active; note: % is set by controls: 0 for no effect and ±100 for the full control effect; nearly all actives have a fitted effect of over 55% in size
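WRN at 20 nM final was preincubated with compound for 15 min at room temperature; reaction started with 100 nM forked duplex oligonucleotide carrying fluorophore and quencher plus 2 mM ATP (final). Unwinding followed kinetically by red fluorescence (ex 525/em 598 nm).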
An asterisk follows results filed as active; ? = inconclusive; nt = not tested or not shown; ! = not confirmed by another sample; [ ] = remark or other dose. Calls come from the whole dose curve; as a rule, active = well fitted curve in the direction sought with a large enough effect; inconclusive = small, poorly fitted or top-dose-only effect, or another doubt; inactive = no such curve, though single readings can be large; an effect the other way counts as inactive or inconclusive. Potency is the fitted concentration of half-maximal effect.

SMILES | POLI inh | Pol beta inh | POLH inh | POLK inh | WRN helicase inh
CCN(CC)c1ccc(C=C2C(=O)OC(C)(C(C)(C)C)OC2=O)cc1 (centres undefined) | ? | 14.2% | -13.1% | 2.2% | ?
CSc1nsc(SCC(=O)Nc2ccc(NC(C)=O)cc2)n1 | 45.5% | 36.9% | -25.6% | -10.2% | -22.8%
COc1ccc(-c2ccc(/C=C3/C(=N)N4C=CSC4=NC3=O)o2)c([N+](=O)[O-])c1 | ? | 35.5µM* | 20µM* | -18.9% | ?
CN1/C(=C/c2cccc[n+]2C)Sc2ccccc21 | ? | 31.6µM* | 1.7% | -8.1% | -0.7%[11.6 µM]
CCC1Sc2ccc(S(=O)(=O)CCC(=O)Nc3c(Cl)cc(OC)cc3OC)cc2NC1=O (centres undefined) | -7.2% | 79.4µM* | ? | -18.7% | -28.9%
O=C(N/N=C/C=C/c1ccc([N+](=O)[O-])cc1)c1cccs1 | ? | 7.08µM* | ? | -15.5% | ?
CCc1ccc2c(c1)-c1ccccc1S(=O)(=O)N2CC(=O)N1CCC(C)CC1 | -9.0% | -8.9% | -1.6% | -8.2% | nt
CC(Sc1nnc2c(n1)[nH]c1ccccc12)C(=O)NC1CCCCC1 (centres undefined) | 13.9% | 44.7µM* | -1.0% | -3.9% | -32.8%
Cc1cccc(CN2CCN(CCCc3ccccc3)CC2)c1 | nt | -3.7% | nt | nt | nt
Cc1ccc(SCCC(=O)NCc2ccncc2)cc1 | 15.2% | 3.2% | -7.3% | -8.0% | -6.5%
O=C(N/N=C/c1ccncc1)c1cc(-c2ccc(Br)s2)[nH]n1 | ? | 22.4µM* | 79.4µM* | -21.4% | 2.0%[11.6 µM]
Nc1[nH]c(=S)[nH]c(=O)c1N | -0.2% | nt | nt | 2.3% | nt
CCS(=O)(=O)N1Cc2ccccc2CC1C(=O)NCCc1ccccc1 (centres undefined) | ? | 50.1µM* | -14.1% | -6.6% | 1.2%
Cc1cc(Cl)cc(Cl)c1OCC(=O)NCc1ccco1 | ? | 39.8µM* | 20µM* | -43.1% | -3.7%[11.6 µM]
O=C(CCN1C(=O)c2ccccc2C1=O)NCc1ccco1 | 50.1µM* | 0.9% | ? | -7.1% | -11.6%
Cc1nc(SCC(=O)c2ccccc2)c(C#N)c(-c2ccco2)c1C(=O)NCc1ccco1 | ? | 3.6% | 20µM* | ? | ?
CCOC(=O)c1cccc(NC(=O)c2ccc3snnc3c2)c1 | 5.2% | 23.1% | -9.8% | 0.8% | nt
Cc1ccc(NC(=O)Nc2cn(C)c(=O)c3ccccc23)c(Cl)c1 | 70.8µM* | ? | 4.9% | -14.4% | nt
CC1(C)CCC(=O)c2ccccc21 | 84.7% | nt | 8.1% | -11.0% | -19.4%
O=C(O)CCc1ccc(-c2ccccc2)n1CC(=O)O | ? | -13.3% | 0.7% | -18.3% | -0.7%
CN(C)c1ccc(/C=C/c2ncnc3ccccc23)cc1 | 39.8µM* | nt | nt | ? | nt
C[N+]1(CC(=O)c2ccc(Oc3ccccc3)cc2)CCOCC1 | ? | nt | nt | 4.1% | nt
COc1ccc(OCC(=O)Nc2nc3ccc(NC(C)=O)cc3s2)cc1 | 7.7% | 22.4µM* | ? | 7.9% | -27.7%
COc1ccccc1C(=O)NNC(=O)c1ccc2ccccc2c1 | 36.5% | 12.1% | -17.0% | 89.1µM* | -0.7%
S=c1[nH]nc(-c2cc(-c3ccccc3)n[nH]2)n1/N=C/c1ccc(Cl)c(Cl)c1 | ? | 22.4µM* | ? | ? | 35.5µM*
SMILES | POLI inh | Pol beta inh | POLH inh | POLK inh | WRN helicase inh
Cc1ccc(CNC(=O)c2cccc3c2C(=O)c2ccc(N4CCCCC4)cc2S3(=O)=O)cc1 | ? | nt | -20.1% | -17.0% | 50.1µM*
COc1ccc(C2Nc3ccccc3C(=O)N2c2cccc3ccccc23)cc1COc1c(C)cccc1C (centres undefined) | 11.3% | nt | nt | -10.9% | nt
CCOc1cccc(C(=O)Nc2ccc(NC(=O)c3ccccc3)c(C)c2)c1 | 44.5% | 8.6% | -15.7% | -9.4% | 0.9%
Cc1ccc2c(CC(=O)N3CCN(S(=O)(=O)c4ccc5c(c4)OCCO5)CC3)coc2c1 | -6.2% | 21.0% | -0.1% | -4.4% | -3.6%
CCc1sc(C(=O)NCCc2ccc(S(N)(=O)=O)cc2)cc1Br | 89.1µM* | -0.7% | -10.0% | 0.0% | -2.7%
Cc1cccn2c(=O)c3cc(C(=O)NCCc4ccccc4)c(=N)n(Cc4ccco4)c3nc12 | 7.94µM* | -16.9% | -10.5% | -35.4% | -20.2%[11.6 µM]
Cc1ccc(S(=O)(=O)N2CCC(c3nc(-c4cccs4)nc4ccccc34)CC2)cc1 | 8.1% | nt | nt | ? | nt
COc1ccc(NC(=O)CSc2ccc(-c3cccs3)nn2)cc1 | 89.1µM* | -0.2% | -11.8% | -3.7% | nt
O=C1c2cccc3cccc(c23)C(=O)C1(O)O | 111.7% | nt | -22.7% | -6.4% | 20µM*
O=C(Nc1ccccc1F)C1CCCN(S(=O)(=O)c2ccccc2)C1 (centres undefined) | 88.4% | 4.0% | -18.3% | -10.8% | 79.4µM*
CCN(CC)S(=O)(=O)c1cccc(NC(=O)COC(=O)/C=C/c2ccco2)c1 | 6.7% | 22.1% | -4.2% | -2.4% | -34.5%
Cc1ccc(-c2cn3c(n2)sc2cc(C(=O)NCCC4=CCCCC4)ccc23)c(C)c1 | 8.7% | 3.0% | -6.0% | -18.3% | nt
